Molecules are shown by their SMILES. Where only a bound is given, the exact number is not on record here.
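Further: kd values determined as follow-up on hits from a single-replicate KINOMEscan panel screen.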

The test system of the first assay is CLK3.
The Kd is the concentration at which binding is half-saturated. A high value points to weaker binding. `COc1ccc(NC(=O)c2ccc(-c3cc(-c4nnc(C)o4)ccc3C)cc2)cc1` [GW595885] gave a Kd of over 10000 nM.
`Nc1nccc2scc(-c3ccc4c(c3)CCN4C(=O)Cc3cc(F)ccc3F)c12` [GSK2587663] came in with a Kd of over 10000 nM.
The same measure, in the same setting: with `CSc1nn2c(=O)cc(N3CCOCC3)nc2n1Cc1cccc(Cl)c1Cl` [GSK2347225] the figure was over 10000 nM; with `Nc1nc(-c2cccnc2)c(-c2ccnc3ccccc23)s1` [GW684083], over 10000 nM.

In a further assay the test system is CSF1R.
For `COc1cc2c(Nc3cccc(NC(=O)c4ccccc4)c3)ncnc2cc1OCCCN1CCOCC1` [GSK223810], the affinity, expressed as Kd, was 420 nM.
`Cc1ccc(NC(=O)c2cccc(C#N)c2)cc1-c1ccc(C(=O)Nc2ccncc2)cc1` [GSK1398463] displayed a Kd of 780 nM.
Still for that read-out and setting: with `COc1ccc(NC(=O)Nc2ccc(C)c(-c3ccc(C(=O)Nc4ccncc4)cc3)c2)cc1` [GSK1398475] the figure was 1800 nM; with `O=C(NCCCN1CCCC1=O)c1cnc(NCc2cc(Cl)ccc2Cl)nc1NC1CCNCC1`, over 10000 nM.
`Cn1ccc2ncnc(Oc3ccc(NC(=O)Nc4cccnc4)c(Cl)c3)c21` showed an equilibrium dissociation constant (Kd) of 290 nM.

For the origin of these results see PMC5540273 (PLoS ONE, 2017).
